The values below come from doi:10.1101/2024.03.05.583629.

For the assay, the target named is pT7_6His-AlfaTag-HOXD13 (human, UniProt P35453 263-343). The assay can be described thus: PADIT-seq. The note with it: dsDNA, one strand shown.
Sequence of pT7_6His-AlfaTag-HOXD13 (P35453 263-343): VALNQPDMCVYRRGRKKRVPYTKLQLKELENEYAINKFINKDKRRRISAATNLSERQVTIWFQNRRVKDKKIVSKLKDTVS
In the case of “CTCGAGGATATCAAGATCTGGCCTCGGCGTTTTAATCGGAACCTCTAGCTAGCCGACTCACTATAGGGATAATCGCCCTGAGCAAAGACC”, the binding signal was found to be 0.636 ± 0.0931 log2FC.
Take “CTCGAGGATATCAAGATCTGGCCTCGGCCTTCTAAAAGGAACCTCTAGCTAGCCGACTCACTATAGGGATAATCGCCCTGAGCAAAGACC”: the binding signal was found to be 0.087 ± 0.127 log2FC.
In the case of “CTCGAGGATATCAAGATCTGGCCTCGGCCAATGGGCGGGAACCTCTAGCTAGCCGACTCACTATAGGGATAATCGCCCTGAGCAAAGACC” it was -0.903 ± 0.11 log2FC; in that of “CTCGAGGATATCAAGATCTGGCCTCGGCCGCACCCGCGGAACCTCTAGCTAGCCGACTCACTATAGGGATAATCGCCCTGAGCAAAGACC”, -1.02 ± 0.126 log2FC.
Under “CTCGAGGATATCAAGATCTGGCCTCGGCCTAGTAAAAGGAACCTCTAGCTAGCCGACTCACTATAGGGATAATCGCCCTGAGCAAAGACC” stands 2.42 ± 0.0781 log2FC; under “CTCGAGGATATCAAGATCTGGCCTCGGCCGTTTAAAAGGAACCTCTAGCTAGCCGACTCACTATAGGGATAATCGCCCTGAGCAAAGACC”, 1.9 ± 0.069 log2FC.
In the case of “CTCGAGGATATCAAGATCTGGCCTCGGCTGCATAAAAGGAACCTCTAGCTAGCCGACTCACTATAGGGATAATCGCCCTGAGCAAAGACC” it was 1.39 ± 0.0891 log2FC.
For “CTCGAGGATATCAAGATCTGGCCTCGGCGTTTTACTAGGAACCTCTAGCTAGCCGACTCACTATAGGGATAATCGCCCTGAGCAAAGACC”, the binding signal came out at 2.96 ± 0.0769 log2FC.
“CTCGAGGATATCAAGATCTGGCCTCGGCCTTTTACTGGGAACCTCTAGCTAGCCGACTCACTATAGGGATAATCGCCCTGAGCAAAGACC” returned a binding signal of 2.53 ± 0.0719 log2FC.
Sequence “CTCGAGGATATCAAGATCTGGCCTCGGCAGGGTAAAAGGAACCTCTAGCTAGCCGACTCACTATAGGGATAATCGCCCTGAGCAAAGACC” showed a binding signal of -0.13 ± 0.081 log2FC.
Consider “CTCGAGGATATCAAGATCTGGCCTCGGCCATCTAAAAGGAACCTCTAGCTAGCCGACTCACTATAGGGATAATCGCCCTGAGCAAAGACC”, for which the binding signal was -0.085 ± 0.105 log2FC.
Under “CTCGAGGATATCAAGATCTGGCCTCGGCCGCCCAGAAGGAACCTCTAGCTAGCCGACTCACTATAGGGATAATCGCCCTGAGCAAAGACC” stands -1.09 ± 0.133 log2FC; under “CTCGAGGATATCAAGATCTGGCCTCGGCTTTTTAACAGGAACCTCTAGCTAGCCGACTCACTATAGGGATAATCGCCCTGAGCAAAGACC”, 2.05 ± 0.0793 log2FC; under “CTCGAGGATATCAAGATCTGGCCTCGGCGGGGTAAAAGGAACCTCTAGCTAGCCGACTCACTATAGGGATAATCGCCCTGAGCAAAGACC”, -0.462 ± 0.0883 log2FC.
In the case of “CTCGAGGATATCAAGATCTGGCCTCGGCTTTTTATCCGGAACCTCTAGCTAGCCGACTCACTATAGGGATAATCGCCCTGAGCAAAGACC” it was 1.15 ± 0.0852 log2FC; in that of “CTCGAGGATATCAAGATCTGGCCTCGGCCATGTAAAAGGAACCTCTAGCTAGCCGACTCACTATAGGGATAATCGCCCTGAGCAAAGACC”, 1.41 ± 0.0975 log2FC; in that of “CTCGAGGATATCAAGATCTGGCCTCGGCGTCCTAAAAGGAACCTCTAGCTAGCCGACTCACTATAGGGATAATCGCCCTGAGCAAAGACC”, 0.117 ± 0.0783 log2FC.
“CTCGAGGATATCAAGATCTGGCCTCGGCGTTTTATGTGGAACCTCTAGCTAGCCGACTCACTATAGGGATAATCGCCCTGAGCAAAGACC” had a binding signal of 2.96 ± 0.0773 log2FC.
In the case of “CTCGAGGATATCAAGATCTGGCCTCGGCGAACTAAAAGGAACCTCTAGCTAGCCGACTCACTATAGGGATAATCGCCCTGAGCAAAGACC” it was -0.56 ± 0.0894 log2FC.
The sequence “CTCGAGGATATCAAGATCTGGCCTCGGCGAAGTAAAAGGAACCTCTAGCTAGCCGACTCACTATAGGGATAATCGCCCTGAGCAAAGACC” had a binding signal of 0.136 ± 0.0787 log2FC.
In the case of “CTCGAGGATATCAAGATCTGGCCTCGGCAATTGGGCGGGAACCTCTAGCTAGCCGACTCACTATAGGGATAATCGCCCTGAGCAAAGACC”, the binding signal is -0.563 ± 0.097 log2FC.
The sequence “CTCGAGGATATCAAGATCTGGCCTCGGCGCGGTAGCGGGAACCTCTAGCTAGCCGACTCACTATAGGGATAATCGCCCTGAGCAAAGACC” returned a binding signal of -1.07 ± 0.136 log2FC.
Regarding “CTCGAGGATATCAAGATCTGGCCTCGGCGTTTTATAAGGAACCTCTAGCTAGCCGACTCACTATAGGGATAATCGCCCTGAGCAAAGACC”, the binding signal was 3.26 ± 0.0829 log2FC.
In turn, “CTCGAGGATATCAAGATCTGGCCTCGGCCGCCCAATAGGAACCTCTAGCTAGCCGACTCACTATAGGGATAATCGCCCTGAGCAAAGACC” returned a binding signal of -0.536 ± 0.118 log2FC.
Take “CTCGAGGATATCAAGATCTGGCCTCGGCATTTTAATTGGAACCTCTAGCTAGCCGACTCACTATAGGGATAATCGCCCTGAGCAAAGACC”: the binding signal is 2.74 ± 0.0827 log2FC.
Under “CTCGAGGATATCAAGATCTGGCCTCGGCTTTTTATGCGGAACCTCTAGCTAGCCGACTCACTATAGGGATAATCGCCCTGAGCAAAGACC” stands 2.03 ± 0.081 log2FC; under “CTCGAGGATATCAAGATCTGGCCTCGGCACGTTAAAAGGAACCTCTAGCTAGCCGACTCACTATAGGGATAATCGCCCTGAGCAAAGACC”, 1.42 ± 0.0726 log2FC; under “CTCGAGGATATCAAGATCTGGCCTCGGCGCGTAAGCGGGAACCTCTAGCTAGCCGACTCACTATAGGGATAATCGCCCTGAGCAAAGACC”, -0.575 ± 0.113 log2FC.
“CTCGAGGATATCAAGATCTGGCCTCGGCTGAGTAAAAGGAACCTCTAGCTAGCCGACTCACTATAGGGATAATCGCCCTGAGCAAAGACC”: the binding signal came out at 0.229 ± 0.0993 log2FC.
In the case of “CTCGAGGATATCAAGATCTGGCCTCGGCGTTTTATCCGGAACCTCTAGCTAGCCGACTCACTATAGGGATAATCGCCCTGAGCAAAGACC” it was 1 ± 0.0994 log2FC.
Under “CTCGAGGATATCAAGATCTGGCCTCGGCACCCCACGCGGAACCTCTAGCTAGCCGACTCACTATAGGGATAATCGCCCTGAGCAAAGACC” stands -1.03 ± 0.136 log2FC.
Sequence “CTCGAGGATATCAAGATCTGGCCTCGGCGCACTAAAAGGAACCTCTAGCTAGCCGACTCACTATAGGGATAATCGCCCTGAGCAAAGACC” yielded a binding signal of 0.431 ± 0.0748 log2FC.
Take “CTCGAGGATATCAAGATCTGGCCTCGGCGATCTAAAAGGAACCTCTAGCTAGCCGACTCACTATAGGGATAATCGCCCTGAGCAAAGACC”: the binding signal is -0.592 ± 0.0883 log2FC.
Regarding “CTCGAGGATATCAAGATCTGGCCTCGGCTTTTTAAGGGGAACCTCTAGCTAGCCGACTCACTATAGGGATAATCGCCCTGAGCAAAGACC”, the binding signal came out at 1.83 ± 0.0924 log2FC.
For the sequence “CTCGAGGATATCAAGATCTGGCCTCGGCGCCTTAAAAGGAACCTCTAGCTAGCCGACTCACTATAGGGATAATCGCCCTGAGCAAAGACC”, the binding signal was determined as 0.578 ± 0.0742 log2FC.
The sequence “CTCGAGGATATCAAGATCTGGCCTCGGCTTTTTAAACGGAACCTCTAGCTAGCCGACTCACTATAGGGATAATCGCCCTGAGCAAAGACC” gave a binding signal of 1.28 ± 0.101 log2FC.
Under “CTCGAGGATATCAAGATCTGGCCTCGGCCTGCTAAAAGGAACCTCTAGCTAGCCGACTCACTATAGGGATAATCGCCCTGAGCAAAGACC” stands 0.179 ± 0.113 log2FC; under “CTCGAGGATATCAAGATCTGGCCTCGGCTTAGTAAAAGGAACCTCTAGCTAGCCGACTCACTATAGGGATAATCGCCCTGAGCAAAGACC”, 1.23 ± 0.0947 log2FC; under “CTCGAGGATATCAAGATCTGGCCTCGGCGGTGTAAAAGGAACCTCTAGCTAGCCGACTCACTATAGGGATAATCGCCCTGAGCAAAGACC”, 0.668 ± 0.0814 log2FC.
